Laboratory results reported in PubChem BioAssay (NCI).
This is part of a sample that, as a whole, favours compounds with a hit. Of some 79,000 tested, about 15% had one in any assay. Calls of active or inactive are those of the source. No stated cut-off is given here; in the data, active means growth inhibition above about 70%; inactive means the rest.

What was measured:
[1] = NCI Yeast Anticancer Drug Screen. Data for the mec2-1 strain (AID 157); details: S. cerevisiae mec2-1 strain, hits give high values
In short: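 Test agents were screened against the mec2-1 yeast strain, with defined DNA repair or cell cycle alteration. Growth was scored as inhibition against vehicle-only controls.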

[2] = NCI Yeast Anticancer Drug Screen. Data for the rad14 strain (AID 159);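 further: 0% = growth of vehicle-treated control cultures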; details: S. cerevisiae rad14 strain growth inhibition, hits give high values
In short: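 Inhibition of growth is reported for a repair-deficient yeast mutant following compound treatment, calculated relative to cultures that received vehicle.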

[3] = NCI Yeast Anticancer Drug Screen. Data for the sgs1 mgt1 strain (AID 161);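 further: 0% = growth of cultures given vehicle only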; details: S. cerevisiae sgs1 mgt1 strain, hits give high values
In short: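 Read-out: growth inhibition vs vehicle controls. Cells: mutant yeast strain deficient in DNA damage repair.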

[4] = NCI Yeast Anticancer Drug Screen. Data for the CLN2oe strain (AID 163);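 further: 0% = growth of vehicle-only control cultures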; details: S. cerevisiae CLN2oe strain, hits give high values
In short: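 Here, growth inhibition in a cell-cycle-altered yeast strain after compound exposure was quantified against vehicle control growth.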

[5] = NCI Yeast Anticancer Drug Screen. Data for the cln2 rad14 strain (AID 165);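 further: 0% = growth equal to vehicle treated cultures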; details: S. cerevisiae cln2 rad14 strain, hits give high values
In short: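 Growth of compound-exposed yeast (cln2 rad14 genotype) measured and expressed as inhibition relative to vehicle.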

[6] = NCI Yeast Anticancer Drug Screen. Data for the bub3 strain (AID 167); details: S. cerevisiae bub3 mutant strain, hits give high values
In short: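 Mutant yeast screening strain plus compound; vehicle-treated cultures serve as the 0% inhibition reference.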

[7] = NCI Yeast Anticancer Drug Screen. Data for the wt2 strain (AID 169); details: S. cerevisiae wt2 strain growth inhibition, hits give high values
In short: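 Genetically defined yeast strains from a DNA-repair/cell-cycle panel were used. Compound-exposed yeast growth was measured, and the inhibition was calculated relative to vehicle treatment.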

[8] = NCI Yeast Anticancer Drug Screen. Data for the mlh1 strain (AID 171);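 further: 0% = growth of vehicle-treated control cultures of the same strain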; details: S. cerevisiae mlh1 strain growth inhibition, hits give high values
In short: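 Here the genetically defined yeast mutant is grown with each compound, and the extent to which its growth falls below that of vehicle-exposed cells is reported.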

[9] = NCI Yeast Anticancer Drug Screen. Data for the sgs1 strain (AID 173);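 further: 0% = growth of vehicle-only control cultures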; details: S. cerevisiae sgs1 mutant, hits give high values
In short: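 Relative growth inhibition, referenced to vehicle, was determined in a yeast strain with a defined alteration affecting DNA damage repair or cell cycle control after compound exposure.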

[10] = NCI Yeast Anticancer Drug Screen. Data for the mlh1 rad18 strain (AID 175); details: S. cerevisiae mlh1 rad18 strain growth inhibition, hits give high values
In short: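 In this whole-cell yeast screen, a strain with altered DNA damage repair is challenged with compound, and its growth is measured against matched vehicle-treated controls.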

[11] = NCI Yeast Anticancer Drug Screen. Data for the rad18 strain (AID 177); details: S. cerevisiae rad18 mutant growth inhibition, hits give high values
In short: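 Screen uses a yeast strain with a defined lesion in DNA damage repair; compound effect is read as loss of growth compared to untreated vehicle cultures.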

[12] = NCI Yeast Anticancer Drug Screen. Data for the rad52 strain (AID 147);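 further: 0% = growth of vehicle-treated control cultures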; details: S. cerevisiae rad52 mutant growth inhibition, hits give high values
In short: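 Measured: yeast growth inhibition. System: strain with a defined DNA damage repair alteration. Reference: vehicle-treated control cultures.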

[13] = NCI Yeast Anticancer Drug Screen. Data for the wt1 strain (AID 149);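 further: 0% = growth of vehicle-treated wt1 cultures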; details: S. cerevisiae wt1 strain (SPY 50644) growth inhibition, hits give high values
In short: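 Each compound is tested on wt1 yeast and the loss of growth versus vehicle gives the inhibition value.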

[14] = NCI Yeast Anticancer Drug Screen. Data for the rad50EPP+ strain (AID 151);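 further: 0% = growth of vehicle-treated control cultures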; details: S. cerevisiae rad50 mutant strain, hits give high values
In short: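 One strain with a rad50 alteration (rad50EPP+) was compound-treated, its growth then compared to that of vehicle controls.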

[15] = NCI Yeast Anticancer Drug Screen. Data for the mgt1 strain (AID 153); details: S. cerevisiae mgt1 mutant growth inhibition, hits give high values
In short: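 After exposure of the mgt1 yeast mutant to compound, growth was measured and reported as inhibition compared with vehicle controls.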

[16] = NCI Yeast Anticancer Drug Screen. Data for the rad50 strain (AID 155);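 further: 0% = growth of vehicle-only cultures of the same strain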; details: S. cerevisiae rad50 strain growth inhibition, hits give high values
In short: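 Vehicle-treated cultures provide the reference for the growth inhibition reported for compound-exposed, repair-deficient yeast.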

[17] = at 5.0 µM (retest, dose inferred, filed as 0.5)
[18] = at 50.0 µM (retest, dose inferred, filed as 5.0)

Measured: growth inhibition

O=S(=O)(c1cc(Cl)ccc1O)c1cc(Cl)ccc1O
active: [1]; at 11.0 µM 99% | [1]; at 33.0 µM 98% | [1]; [18] 100% | [1]; at 50.0 µM 99.7% | [1]; at 100.0 µM 100% | [2]; at 3.7 µM 96% | [2]; at 11.0 µM 99% | [2]; at 33.0 µM 99% | [2]; at 100.0 µM 100% | [3]; [17] 75% | [3]; [18] 100% | [3]; at 50.0 µM 99.5% | [4]; at 3.7 µM 89% | [4]; at 11.0 µM 99% | [4]; at 33.0 µM 100% | [4]; at 100.0 µM 99% | [5]; [18] 99% | [5]; at 50.0 µM 98.9% | [6]; at 3.7 µM 91% | [6]; at 11.0 µM 98% | [6]; at 33.0 µM 99% | [6]; [18] 99% | [6]; at 50.0 µM 99.4% | [6]; at 100.0 µM 99% | [7]; at 3.7 µM 85% | [7]; at 11.0 µM 97% | [7]; at 33.0 µM 99% | [7]; at 100.0 µM 100% | [8]; at 3.7 µM 85% | [8]; at 11.0 µM 99% | [8]; at 33.0 µM 99% | [8]; at 100.0 µM 99% | [9]; at 3.7 µM 91% | [9]; at 11.0 µM 99% | [9]; at 33.0 µM 99% | [9]; at 100.0 µM 99% | [10]; [17] 82% | [10]; [18] 99% | [10]; at 50.0 µM 99.7% | [11]; at 3.7 µM 84% | [11]; at 11.0 µM 98% | [11]; at 33.0 µM 99% | [11]; at 100.0 µM 99%
inactive: [1]; [17] 35% | [2]; at 1.2 µM 9% | [4]; at 1.2 µM 23% | [5]; [17] 23% | [6]; at 1.2 µM 20% | [6]; [17] 48% | [7]; at 1.2 µM 7% | [8]; at 1.2 µM 21% | [9]; at 1.2 µM 26% | [11]; at 1.2 µM 26%

Cc1c(-c2ccccc2)[nH]c2ccccc12
active: [12]; at 33.0 µM 94% | [12]; at 100.0 µM 99% | [13]; at 33.0 µM 92% | [13]; at 100.0 µM 98% | [14]; at 100.0 µM 98% | [15]; at 33.0 µM 95% | [15]; at 100.0 µM 98% | [16]; at 33.0 µM 95% | [16]; [18] 81% | [16]; at 50.0 µM 91.3% | [16]; at 100.0 µM 98% | [1]; at 33.0 µM 94% | [1]; [18] 85% | [1]; at 50.0 µM 92.5% | [1]; at 100.0 µM 98% | [2]; at 33.0 µM 95% | [2]; at 100.0 µM 98% | [3]; [18] 99% | [3]; at 50.0 µM 93.5% | [4]; at 33.0 µM 98% | [4]; at 100.0 µM 99% | [5]; [18] 99% | [5]; at 50.0 µM 92.3% | [6]; at 33.0 µM 95% | [6]; [18] 98% | [6]; at 50.0 µM 91.8% | [6]; at 100.0 µM 98% | [7]; at 100.0 µM 99% | [8]; at 33.0 µM 96% | [8]; at 100.0 µM 98% | [9]; at 33.0 µM 97% | [9]; at 100.0 µM 100% | [10]; [18] 96% | [10]; at 50.0 µM 91.2% | [11]; at 33.0 µM 97% | [11]; at 100.0 µM 99%
inactive: [12]; at 1.2 µM -7% | [12]; at 3.7 µM -8% | [12]; at 11.0 µM -4% | [13]; at 1.2 µM -21% | [13]; at 3.7 µM -12% | [13]; at 11.0 µM -23% | [14]; at 1.2 µM -2% | [14]; at 3.7 µM 20% | [14]; at 11.0 µM 16% | [14]; at 33.0 µM 52% | [15]; at 1.2 µM -19% | [15]; at 3.7 µM -12% | [15]; at 11.0 µM -11% | [16]; at 1.2 µM -4% | [16]; at 3.7 µM -8% | [16]; [17] 33% | [16]; at 11.0 µM -12% | [1]; at 1.2 µM -2% | [1]; at 3.7 µM 8% | [1]; [17] 48% | [1]; at 11.0 µM -2% | [2]; at 1.2 µM -2% | [2]; at 3.7 µM 0% | [2]; at 11.0 µM 2% | [3]; [17] -1% | [4]; at 1.2 µM 5% | [4]; at 3.7 µM 3% | [4]; at 11.0 µM 1% | [5]; [17] 51% | [6]; at 1.2 µM -6% | [6]; at 3.7 µM -7% | [6]; [17] 22% | [6]; at 11.0 µM -15% | [7]; at 1.2 µM 10% | [7]; at 3.7 µM 5% | [7]; at 11.0 µM 6% | [7]; at 33.0 µM 68% | [8]; at 1.2 µM 7% | [8]; at 3.7 µM 8% | [8]; at 11.0 µM 6% | [9]; at 1.2 µM 14% | [9]; at 3.7 µM 19% | [9]; at 11.0 µM 14% | [10]; [17] 38% | [11]; at 1.2 µM 3% | [11]; at 3.7 µM 5% | [11]; at 11.0 µM -9%

Nc1ccc(S(=O)(=O)Nc2ccc(Nc3c4ccccc4nc4ccccc34)cc2)cc1
inactive: [12]; at 1.2 µM 21% | [12]; at 3.7 µM 69% | [13]; at 1.2 µM 2% | [13]; at 3.7 µM 19% | [13]; at 11.0 µM 18% | [13]; at 33.0 µM 18% | [13]; at 100.0 µM 43% | [14]; at 1.2 µM 8% | [14]; at 3.7 µM 56% | [15]; at 1.2 µM 4% | [15]; at 3.7 µM 4% | [15]; at 11.0 µM 3% | [15]; at 33.0 µM 13% | [15]; at 100.0 µM 50% | [16]; at 1.2 µM 22% | [16]; at 3.7 µM 66% | [16]; [17] 59% | [1]; at 1.2 µM 0% | [1]; at 3.7 µM 11% | [1]; [17] -24% | [1]; at 11.0 µM 6% | [1]; at 33.0 µM 19% | [1]; [18] 31% | [1]; at 50.0 µM 57.4% | [2]; at 1.2 µM 7% | [2]; at 3.7 µM 18% | [2]; at 11.0 µM 14% | [2]; at 33.0 µM 25% | [2]; at 100.0 µM 58% | [3]; [17] -7% | [3]; [18] 19% | [3]; at 50.0 µM 21% | [4]; at 1.2 µM -29% | [4]; at 3.7 µM -5% | [4]; at 11.0 µM -15% | [4]; at 33.0 µM 4% | [4]; at 100.0 µM 33% | [5]; [17] -3% | [5]; [18] 7% | [5]; at 50.0 µM 13.8% | [6]; at 1.2 µM 8% | [6]; at 3.7 µM 31% | [6]; [17] -18% | [6]; at 11.0 µM 15% | [6]; at 33.0 µM 4% | [6]; [18] -4% | [6]; at 50.0 µM -22.1% | [6]; at 100.0 µM 39% | [7]; at 1.2 µM -42% | [7]; at 3.7 µM -39% | [7]; at 11.0 µM -38% | [7]; at 33.0 µM -30% | [7]; at 100.0 µM 60% | [8]; at 1.2 µM 4% | [8]; at 3.7 µM 24% | [8]; at 11.0 µM 23% | [8]; at 33.0 µM 24% | [8]; at 100.0 µM 60% | [9]; at 1.2 µM 8% | [9]; at 3.7 µM 17% | [9]; at 11.0 µM 24% | [9]; at 33.0 µM 43% | [10]; [17] 0% | [10]; [18] 19% | [11]; at 1.2 µM 17% | [11]; at 3.7 µM 11% | [11]; at 11.0 µM 6% | [11]; at 33.0 µM 6% | [11]; at 100.0 µM 58%
active: [12]; at 11.0 µM 88% | [12]; at 33.0 µM 93% | [12]; at 100.0 µM 95% | [14]; at 11.0 µM 77% | [14]; at 33.0 µM 76% | [14]; at 100.0 µM 79% | [16]; at 11.0 µM 86% | [16]; at 33.0 µM 93% | [16]; [18] 87% | [16]; at 50.0 µM 79.1% | [16]; at 100.0 µM 94% | [1]; at 100.0 µM 77% | [9]; at 100.0 µM 79%
